We go through 22 sequences from the supplement of paper PMC6555819.

This test relates to PPARg:RXRa 30nM:10nM, anti-RXR (NR concentration 30 nM, RXRa partner concentration 10 nM). Description: PBM binding z-score (relative to random genomic background probes); higher = stronger binding; sequences stand for … in GC…GCGATTGACAGCGTAGAATGAAGG
An outline of the steps: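 Ligand-free nuclear receptor dimers were bound for 1 h to custom Agilent 4×180K protein-binding microarrays. Detection used antibodies against each partner (one per run). Binding z-scores rest on regression-normalized fluorescence, with random background probes as the reference.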
TGAATGAGGTTAAAGATCTGGGAACGTGGCGTCG: the PBM binding z-score was 1.69.
With CTCGCAAGGTCGGTTGAGGTGAGTATACGGATAA, the PBM binding z-score is -0.357.
Then CCACACAGGTGAAAGGTAACTCAGTCTGGTACGC, with 3.68; and CCTACTGCGCCAAGGTCATTGATCAGTCAAAGCA, with -0.0931.
Sequence TCTATTAGTTGAAGTGCAACCGACGAGTCCGTTT registered a PBM binding z-score of 3.77.
AGAACGAGGGCAATGAGTAGATAGCACGGGTGGC: the PBM binding z-score was 0.241.
Take TTGCCAAGGTGAAGGTCGTTGATCCCTCTGTAGA: the PBM binding z-score is 0.251.
Sequence TCTAGTTGGTCACGGAGGTCACACACGACGGGTA came in with a PBM binding z-score of 3.73.
Sequence ACAGACAGGTTAGTGAAGGTAACTCAGCTGGACG gave a PBM binding z-score of -0.22.
Then GCGATTGGGGCAAAGCAGGTTACCATAAGGTTGG, with -0.0974; and ATCTCTAGGTAAGACTCCGTTCAGTGAAGAACGC, with 0.111; and CCGACTGGGCCACGAAAGGTCATTGATTCAGTGA, with 1.52.
For the sequence AATACAGGGTCATTGTAGGCCAGAGTACGCACAG, the PBM binding z-score stood at 2.4.
Then TTACCAAGGTGAGCTGAGGTCGTGGATCCAACTC, with 0.0501; and TCTATTAGTTGATTAGGGCAACCGCAACAGCGGA, with 3.34; and AGTCAAAGTTCATCTAGGTAACCTAAGATATGCT, with 3.52.
Then TCAGACAGGTGAAGGTAACGCAGGTACGCAGTCG, with 3.58.
On to AGAATGAGGTTATATGTAGATCAGGGAAGAAAGT, for which the PBM binding z-score worked out at 0.823.
Consider GCTCGGAGGACAAGGTCAGAGATTTGTCCGTAGA, for which the PBM binding z-score is -0.349.
Then TCTGCTAGGTCAGTTGGTCAGGTAACGAGCTGCC, with 1.15; and CCTCGGAGGACTACAGGAGGTCAGAGCTGCCAGA, with -0.885.
Then GGAACGACGGCAAGTTGATAGCAGAGTTTGATGG, with -0.288.
